# PubChem BioAssay
# The source made the active and inactive calls. Unless noted, the rule behind the calls is not given here.
# How the values were obtained:
# [1] = blockers of cellular phospholipid synthesis – cell-based, LOPAC library, screen 4, primary screen (AID 1347384); conditions: animal cells, phospholipid biosynthesis inhibition screen; at 10 µM
# [2] = compounds altering HSF1 focus formation in cells – imaging, Selleck Cancer Library (AID 1347162; in the data active = plate-normalised HSF1 focus index below about 0.46); conditions: human cells, HSF1 nuclear foci imaging, at 10 µM; SSMD: measured here: HSF1 foci SSMD mean; cell count: measured here: cell number; plate-normalised HSF1 focus index: stronger effect = lower value
# [3] = P. berghei load reduction in hepatocytes – cell-based, HepG2, luciferase luminescence, HepG2 viability, primary screen (AID 624349; in the data active = parasite load remaining mostly below about 12%, no sharp cut-off; inactive = mostly above about 10%;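 note: 100% = mean of DMSO negative control wells on the same plate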); conditions: P. berghei liver stage in HepG2, luciferase luminescence, concentration not given here; parasite load remaining: stronger effect = lower value; viability: measured here: HepG2 viability without parasites
# [4] = MELAS cybrid and Rieske KO viability enhancers – cell-based, MELAS cybrids, Rieske KO mouse fibroblasts, CellTiter-Glo, primary screen (AID 1508586;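 active = mean z-score across replicates of 1.96 or higher in either the MELAS or the Rieske mutant cell line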;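 note: z relative to plate mean and SD of compound and empty wells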); conditions: low glucose
# [5] = target: NAD(+) hydrolase SARM1 (Homo sapiens) (UniProt Q6SZW1); test: blocking NAD cleavage by SARM1 SAM-TIR – cell lysate, NAD-Glo luminescence (AID 1508614;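 active = compound whose remaining NAD level is above about 45 nM, limit read from the data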;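 note: higher remaining NAD means stronger inhibition of SARM1 NADase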); conditions: SAM-TIR HEK293T lysate NADase, at 1 µM, stronger effect = higher value
# [6] = galactose survival enhancers in mitochondrial complex I cybrids – cell-based, galactose medium, ATP luminescence, primary screen (AID 1645843;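 active = z-score of at least 1.8 in each of two replicates, scored against plate mean and spread of sample wells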;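 note: positive z means more ATP and so rescue of galactose-driven cybrid death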); conditions: complex I mutant cybrid cells, 72 h, stronger effect = higher value
# [7] = tested on: Hepatitis C virus NS3 helicase; test: blockers of NS3h binding to ssDNA – biochemical, fluorescence polarization, LOPAC1280 library, primary screen (AID 687035; in the data active = inhibition above about 37%); conditions: Purified HCV NS3 helicase, Cy5-dT15 ssDNA binding fluorescence polarization; stronger effect = higher value; concentration not given here
# [8] = compounds altering Cy5-DNA-NS3h complex signal – biochemical, LOPAC1280, artefact control for HCV NS3 helicase inhibitor project (AID 687037); conditions: Cy5-DNA-NS3h complex fluorescence interference counterscreen
# [9] = MELAS cybrid survival, CellTiter-Glo 48 h, stronger effect = higher value
# [10] = Rieske KO mouse fibroblast survival, CellTiter-Glo 72 h
# NAD(+) hydrolase SARM1 (Homo sapiens), sequence (Q6SZW1 whole entry, looked up): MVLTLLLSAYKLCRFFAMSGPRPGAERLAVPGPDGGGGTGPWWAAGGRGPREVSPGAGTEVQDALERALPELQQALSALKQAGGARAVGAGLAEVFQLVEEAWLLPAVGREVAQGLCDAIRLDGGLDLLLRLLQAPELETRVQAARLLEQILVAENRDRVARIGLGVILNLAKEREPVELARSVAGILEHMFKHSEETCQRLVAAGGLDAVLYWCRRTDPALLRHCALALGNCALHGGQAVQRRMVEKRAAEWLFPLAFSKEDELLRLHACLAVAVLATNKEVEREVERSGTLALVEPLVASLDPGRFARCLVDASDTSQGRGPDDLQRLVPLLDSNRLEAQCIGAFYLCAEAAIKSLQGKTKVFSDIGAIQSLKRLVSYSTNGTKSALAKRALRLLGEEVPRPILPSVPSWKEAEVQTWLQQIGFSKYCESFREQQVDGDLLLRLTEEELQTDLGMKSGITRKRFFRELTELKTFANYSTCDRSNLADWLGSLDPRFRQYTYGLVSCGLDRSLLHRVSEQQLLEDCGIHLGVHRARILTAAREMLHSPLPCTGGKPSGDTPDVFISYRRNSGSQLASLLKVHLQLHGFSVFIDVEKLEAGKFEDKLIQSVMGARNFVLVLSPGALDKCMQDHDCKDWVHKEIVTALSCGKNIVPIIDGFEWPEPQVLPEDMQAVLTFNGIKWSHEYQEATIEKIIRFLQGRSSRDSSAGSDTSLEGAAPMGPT
structure (smiles),measurement,setting,value
C[N+]1(C)CCC(OC(=O)C(c2ccccc2)c2ccccc2)CC1,outcome,[1],inactive
CCOC(=O)c1ccc(C#Cc2ccc3c(c2)CC(C)(C)CS3)nc1,outcome,[1],inactive
O=C(/C=C/c1ccc(O)cc1)CC(=O)/C=C/c1ccc(O)cc1,outcome,[1],inactive
CC1=NN(c2ccc(C(=O)O)cc2)C(=O)/C1=C\c1ccc(-c2cc(C)c(C)cc2[N+](=O)[O-])o1,SSMD,[2],1.04
same,cell count,[2],6690
same,plate-normalised HSF1 focus index,[2],1.07 (inactive)
COCCN1C2=C(C(=O)c3ccccc3C2=O)N(Cc2cnccn2)C1C (stereo unspecified),SSMD,[2],2.27
same,cell count,[2],6910
same,plate-normalised HSF1 focus index,[2],1.13 (inactive)
COc1c/c(=C2/C=c3ccccc3=N2)[nH]/c1=C\c1[nH]c(C)cc1C,SSMD,[2],-6.15
same,cell count,[2],7490
same,plate-normalised HSF1 focus index,[2],0.614 (inactive)
N#C/C(=C1/Nc2ccccc2S1)c1ccnc(NCCc2cccnc2)n1,parasite load remaining,[3],18.8% (inactive)
same,viability,[3],85.6%
same,SSMD,[2],2.72
same,cell count,[2],6770
same,plate-normalised HSF1 focus index,[2],1.16 (inactive)
Cc1cc(Nc2ncc3cc(-c4c(Cl)cccc4Cl)c(=O)n(C)c3n2)ccc1F,outcome,[1],inactive
O.O.[NH2-].[NH2-].[NH2-].[NH2-].[NH2-].[NH2-].[NH2-].[NH2-].[NH2-].[NH2-].[NH2-].[NH2-].[NH2-].[NH2-].[Ru+4].[Ru+5].[Ru+5],outcome,[1],inactive
COc1cc(C(=O)NC(=S)Nc2cccc(NC(=O)c3ccccc3)c2)cc(OC)c1OC,SSMD,[2],4.07
same,cell count,[2],6830
same,plate-normalised HSF1 focus index,[2],1.24 (inactive)
Nc1cc2c(ncn2CCOCP(=O)(O)O)c(=O)[nH]1,outcome,[1],inactive
CC[C@@H](C(=O)[C@@H](C)[C@@H](O)[C@H](C)[C@@H]1O[C@@H]([C@@H](CC)C(=O)O)CC[C@@H]1C)[C@H]1O[C@]2(C=C[C@@H](O)[C@]3(CC[C@@](C)([C@H]4CC[C@](O)(CC)[C@H](C)O4)O3)O2)[C@H](C)C[C@@H]1C,SSMD,[2],4.08
same,cell count,[2],7580
same,plate-normalised HSF1 focus index,[2],1.26 (inactive)
NC(=S)c1ccc[n+]([C@@H]2O[C@@H](COP(=O)(O)OP(=O)(O)OC[C@H]3O[C@@H](n4cnc5c(N)ncnc54)C(OP(=O)(O)O)[C@H]3O)C(O)C2O)c1 (stereo partly specified),outcome,[1],inactive
O=C1c2ccccc2-c2nc3nonc3nc21,SSMD,[2],-15
same,cell count,[2],3090
same,plate-normalised HSF1 focus index,[2],0.229 (active)
c1ccc(-c2cnn3cc(-c4ccc(OCCN5CCOCC5)cc4)cnc23)cc1,outcome,[1],inactive
COC(=O)[C@H](CCCN=C(N)N)NS(=O)(=O)c1ccc(C)cc1,SSMD,[2],1.44
same,cell count,[2],7120
same,plate-normalised HSF1 focus index,[2],1.08 (inactive)
CCCCCc1ccc(/C=C/[C@H](O)[C@@H](CO)NC)cc1,SSMD,[2],1.63
same,cell count,[2],6120
same,plate-normalised HSF1 focus index,[2],1.1 (inactive)
CCOc1ncc(S(=O)(=O)N2CCN(CC)CC2)cc1-c1nc2c(CC)n(CCOC)nc2c(=O)[nH]1,outcome,[1],inactive
O=C(Nc1cc(C(F)(F)F)cc(C(F)(F)F)c1)Nc1c(Br)cc(Br)cc1-c1nn[nH]n1,outcome,[1],inactive
CCN(CC)c1ncnc2c1ncn2[C@@H]1O[C@H](COP(=O)(O)OP(=O)(O)C(Br)(Br)P(=O)(O)O)[C@@H](O)[C@H]1O,outcome,[1],inactive
N[C@H](C(=O)O)[C@H](O)c1ccc(O)c(O)c1,outcome,[1],inactive
O=c1c2ccccc2[nH]c(=S)n1CCN1CCC(=C(c2ccc(F)cc2)c2ccc(F)cc2)CC1,parasite load remaining,[3],40.1% (inactive)
same,viability,[3],100%
same,SSMD,[2],4.04
same,cell count,[2],6860
same,plate-normalised HSF1 focus index,[2],1.24 (inactive)
CC[N+](CC)(CC)CC,outcome,[1],inactive
CC(C)CC(NP(=O)(O)O[C@@H]1O[C@@H](C)[C@H](O)[C@@H](O)[C@H]1O)C(=O)NC(Cc1c[nH]c2ccccc12)C(=O)O (stereo partly specified),outcome,[1],inactive
CC(=O)O[C@H]1CC2(C)[C@@H](C[C@@H](O)[C@H]3[C@@]4(C)CC[C@@H](O)[C@@H](C)[C@@H]4CC[C@@]32C)/C1=C(/CCC=C(C)C)C(=O)O (stereo partly specified),outcome,[1],inactive
Cc1nc(C#Cc2cccnc2)cs1,outcome,[1],inactive
N=c1ccn2c(n1)OC1C(O)[C@@H](CO)O[C@H]12 (stereo partly specified),outcome,[1],inactive
C[N+]1(C)C2CC(OC(=O)[C@H](CO)c3ccccc3)CC1C1OC12 (stereo partly specified),outcome,[1],inactive
CO/N=C(\C(=O)N[C@@H]1C(=O)N2C(C(=O)OC(C)OC(C)=O)=C(COC(N)=O)CS[C@H]12)c1ccco1 (stereo partly specified),z-score,[4]; [9],0.525 (inactive)
same,z-score,[4]; [10],0.0681
same,remaining NAD,[5],10 nM (inactive)
CCN1C(=O)N(CCc2ccccc2)C2(CCN(Cc3cnn(-c4ccccc4OC)c3)CC2)C1=O,z-score,[4]; [9],0.108 (inactive)
same,z-score,[4]; [10],0.254
same,z-score,[6],-0.37 (inactive)
O=C(Cn1cnc2ccccc21)N1CCc2c(cc(-c3cccc(Cl)c3)c(=O)n2CC2CC2)C1,z-score,[4]; [9],0.334 (inactive)
same,z-score,[4]; [10],-0.586
same,z-score,[6],-0.315 (inactive)
COc1ccc(C[C@@H]2c3cc(OC)c(OC)cc3CC[N@+]2(C)CCC(=O)OCCCCCOC(=O)CC[N@@+]2(C)CCc3cc(OC)c(OC)cc3[C@H]2Cc2ccc(OC)c(OC)c2)cc1OC,z-score,[4]; [9],-1.09 (inactive)
same,z-score,[4]; [10],-0.143
CCOC([O-])=Nc1c[n+](N2CCOCC2)no1,inhibition,[7],-3% (inactive)
same,fluorescence ratio (interference),[8],1 (inactive)
same,outcome,[1],inactive
CCN1CCCC1CNC(=O)c1nn(CCOC)c2c1CN(Cc1c(C)nc3sccn13)CC2 (stereo unspecified),z-score,[4]; [9],0.286 (inactive)
same,z-score,[4]; [10],-0.16
same,z-score,[6],-0.87 (inactive)
CC=C(C)C(=O)O[C@H]1[C@H](OC(C)=O)C2(CO)C(CC1(C)C)C1=CCC3C4(C)CCC(OC5O[C@H](C(=O)O)[C@@H](O[C@@H]6O[C@H](CO)[C@@H](O)[C@H](O)[C@H]6O)[C@H](O)[C@H]5O[C@@H]5O[C@H](CO)C(O)[C@H](O)[C@H]5O)[C@](C)(CO)C4CCC3(C)[C@]1(C)C[C@H]2O (stereo partly specified),z-score,[4]; [9],0.702
same,z-score,[4]; [10],2.95
